Screening data from PubChem BioAssay.
Bim-Mcl-1 = inhibitors of Bim-Mcl-1 interaction, human | Bead-based flow cytometry, Bim peptide-Mcl-1 binding | hit rate 0.1% among 190,000 | AID 1009 | inhibition, % at 10 µM | Q07820; in the data active = inhibition above about 40%;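 note: 0% = no compound tracer wells and 100% = peptide blocker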
Mcl1 Bid PPI = disrupts binding of human Mcl-1 to Bid peptide. AID 1021. TR-FRET Mcl-1/Bid-Dy647 peptide binding, 1536-well. Q07820. inhibition, % at 21.7 µM. hit rate 0.97% among 220,000;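 active = compounds that cut the binding signal by more than half at the single screening dose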;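 note: His-tagged Mcl-1 with europium anti-His antibody binding Bid BH3 peptide; 0% = Mcl-1 plus peptide wells and 100% = peptide-only wells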
14-3-3 Bad PPI = disrupts binding of bovine 14-3-3 zeta to phospho-Bad peptide | TR-FRET 14-3-3zeta/Dy647-pBad peptide displacement, 1 h | inhibition, % at 21.7 µM | hit rate 0.71% among 220,000;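 active = inhibition above about 70%, limit read from the data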;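 note: 0% = full 14-3-3 plus peptide FRET controls and 100% = background without 14-3-3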
eIF4E 4G PPI = inhibitors of eIF4E and eIF4G interaction in translation initiation; inhibition, % at 21.7 µM; P63073+Q04637; AID 782; hit rate 0.37% among 220,000; TR-FRET eIF4E-eIF4GI(517-606) binding, 2 h;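 note: 0% = full FRET control wells and 100% = background wells lacking eIF4GI fragment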
Target sequence (P63073 whole entry, looked up, the tested form may be a part): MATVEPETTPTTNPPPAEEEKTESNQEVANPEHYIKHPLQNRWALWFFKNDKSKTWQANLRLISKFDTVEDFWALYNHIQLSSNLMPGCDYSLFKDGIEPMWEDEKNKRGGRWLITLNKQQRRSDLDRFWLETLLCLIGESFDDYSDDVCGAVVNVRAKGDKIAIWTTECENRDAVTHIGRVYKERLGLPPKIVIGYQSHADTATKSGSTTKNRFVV
Target sequence (Q04637 whole entry, looked up, the tested form may be a part): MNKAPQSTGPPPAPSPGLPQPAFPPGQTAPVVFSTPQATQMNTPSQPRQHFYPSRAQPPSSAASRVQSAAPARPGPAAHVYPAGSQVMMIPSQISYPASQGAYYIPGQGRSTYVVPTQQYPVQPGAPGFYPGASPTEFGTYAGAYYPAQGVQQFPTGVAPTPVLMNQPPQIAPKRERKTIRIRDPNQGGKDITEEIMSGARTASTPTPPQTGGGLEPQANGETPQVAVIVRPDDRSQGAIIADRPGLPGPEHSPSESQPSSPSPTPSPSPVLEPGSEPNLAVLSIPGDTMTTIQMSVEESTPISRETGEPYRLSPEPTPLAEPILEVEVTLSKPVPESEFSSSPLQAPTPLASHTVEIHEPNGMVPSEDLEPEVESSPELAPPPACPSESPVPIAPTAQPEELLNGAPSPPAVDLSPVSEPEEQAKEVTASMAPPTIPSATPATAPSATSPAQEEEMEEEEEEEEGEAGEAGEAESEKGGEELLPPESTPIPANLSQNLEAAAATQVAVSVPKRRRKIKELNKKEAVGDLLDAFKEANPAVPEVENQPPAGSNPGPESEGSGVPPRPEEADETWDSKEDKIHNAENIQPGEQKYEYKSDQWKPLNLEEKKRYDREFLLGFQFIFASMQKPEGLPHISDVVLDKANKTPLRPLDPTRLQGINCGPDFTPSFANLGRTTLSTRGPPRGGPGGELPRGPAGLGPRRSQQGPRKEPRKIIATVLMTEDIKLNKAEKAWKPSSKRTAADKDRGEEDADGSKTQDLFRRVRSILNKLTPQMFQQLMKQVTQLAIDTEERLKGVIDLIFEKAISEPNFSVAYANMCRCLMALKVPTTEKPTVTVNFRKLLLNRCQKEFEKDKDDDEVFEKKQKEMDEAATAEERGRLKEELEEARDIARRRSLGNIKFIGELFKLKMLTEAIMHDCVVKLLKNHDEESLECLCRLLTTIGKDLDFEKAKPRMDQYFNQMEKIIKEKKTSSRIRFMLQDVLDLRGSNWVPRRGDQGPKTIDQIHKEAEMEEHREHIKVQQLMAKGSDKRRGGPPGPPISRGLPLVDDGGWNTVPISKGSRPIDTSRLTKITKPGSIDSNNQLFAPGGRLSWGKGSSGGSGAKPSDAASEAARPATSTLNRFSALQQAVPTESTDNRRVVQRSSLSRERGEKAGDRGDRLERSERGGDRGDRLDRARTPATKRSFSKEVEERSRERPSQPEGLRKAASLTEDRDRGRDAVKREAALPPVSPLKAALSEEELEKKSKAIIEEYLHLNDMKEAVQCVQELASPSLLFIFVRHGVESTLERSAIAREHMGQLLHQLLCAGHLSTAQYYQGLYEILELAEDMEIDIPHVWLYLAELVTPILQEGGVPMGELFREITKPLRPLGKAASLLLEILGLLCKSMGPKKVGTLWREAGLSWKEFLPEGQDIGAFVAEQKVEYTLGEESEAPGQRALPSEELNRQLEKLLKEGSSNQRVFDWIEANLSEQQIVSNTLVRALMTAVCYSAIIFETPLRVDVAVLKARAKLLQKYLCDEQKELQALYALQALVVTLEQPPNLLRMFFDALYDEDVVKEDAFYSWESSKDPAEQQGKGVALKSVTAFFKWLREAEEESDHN
p47phox inh = p47phox (human) inhibition; P14598; p47phox/p22phox peptide binding, fluorescence polarization, 2 h; inhibition, % at 24.7 µM; hit rate 0.53% among 220,000; AID 1274;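 note: 0% = p47phox with labelled peptide and 100% = labelled peptide alone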
Mcl1 Noxa PPI = Mcl-1/Noxa interaction inhibition. TR-FRET Mcl-1/Noxa peptide binding, 2 h. hit rate 1.5% among 220,000. AID 1022. inhibition, % at 21.7 µM. Q07820;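 active = compounds that cut the protein-peptide binding signal by more than 50% relative to plate controls in a single-dose test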;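 note: His-tagged Mcl-1 with rhodamine Noxa BH3 peptide and terbium anti-His antibody; 0% = Mcl-1 plus Noxa peptide wells and 100% = peptide-only wells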
Active calls of the source: *; nt = not tested or not shown; ! = repeats disagree; [ ] = another dose, or the depositor's remark. In the library only some 3.4% were active in any assay of this set; here they are far more common.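 Rule for the calls, unless noted: active = inhibition above about 30% (limit read from the data); inactive = the rest.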

SMILES	Bim-Mcl-1	Mcl1 Bid PPI	14-3-3 Bad PPI	eIF4E 4G PPI	p47phox inh	Mcl1 Noxa PPI
Cc1ccc(-n2cc(CNCC3CC(=O)N(C4CC4)C3)c(-c3cccc(C)c3)n2)cc1 (stereo not given)	0	-24	-2	0	-5	13
O=C(CCc1ccc(S(=O)(=O)N2CCOCC2)cc1)N/N=C/c1ccc(O)c(O)c1O	0	4	-14	16	-6	73*
COc1ccc(-n2c(Cc3cccn3C)nnc2SCC(=O)Nc2cccc(F)c2)cc1	0	-28	6	62*[fluorescence artefact?]	-5	2
COc1ccc(/C=N/Nc2nc(-c3ccc(C)cc3)c(NC(C)=O)s2)cc1	nt	-36	-12	0	24	50
Cc1cc(C)n(-c2nnc3n2N=C(c2ccccc2)CS3)n1	0	-20	4	42*	0	30
CC(C)Nc1nnc(SCC(=O)Nc2ccc3c(c2)C(=O)c2ccccc2C3=O)s1	3	-17	-15	-5	-27	78*
CCCn1nc([N+](=O)[O-])c(C(C#N)c2nc3ccccc3o2)c(Cl)c1=O (stereo not given)	1	31	15	6	2	60*
CC(C)N(C(=O)CS(=O)(=O)c1ccc(Cl)c(Cl)c1)C(C)C	-2	-11	-3	2	5	-11
O=C(CNCC1CCCO1)N1CCN(S(=O)(=O)c2ccc3ccccc3c2)CC1 (stereo not given)	2	15	73*	6	-7	26
COc1ccc2oc(-c3ccc(NC(=O)c4ccc(N5CCOCC5)c([N+](=O)[O-])c4)cc3)nc2c1	6	-11	17	-2	14	55*
S=C(Nc1ccccn1)NC1CCCC1	1	-31	-6	-3	-10	5
Cc1ccc(-n2c(C)n[nH]c2=S)cc1	-8	-29	-7	3	-20	15
OCCNc1nc(Nc2ccccc2)nc(Nc2ccccc2)n1	-1	-1	2	8	-8	92*
COc1ccc(/C=N/Nc2ncc(-c3ccccc3)cn2)c(OC)c1	-2	40	16	11	24	52*
COc1ccc(/C=N/Nc2nc(-c3cccc(S(=O)(=O)N4CCCC4)c3)cs2)cc1OC	-3	-72	-1	-5	-11	2
COc1cc(CNc2ccc(N3CCOCC3)cc2)cc(Br)c1OC	2	-2	3	0	3	26
O=C(O)CCCN1C(=O)/C(=C/c2ccncc2)SC1=S	nt	-43	1	3	-14	-24
COc1cccc(CN2CCN(C(=O)c3cccs3)CC2)c1OC	0	-8	0	-2	-4	13
OC(c1ccc2c(c1)OCO2)c1nccc2ccccc12 (stereo not given)	-2	1	9	-5	-4	-3
N/C(=N\OC(=O)CCC1CCCC1)c1ccncc1	95*	10	5	4	-1	16
CN(C)c1ccc(NC(=O)c2cn(-c3ccccc3)nc2-c2cccs2)cc1	-4	28	-13	-7	-8	77*
COC(=O)c1ccc(COc2ccc(/C=N/Nc3nc(C)cc(=O)[nH]3)cc2)cc1	nt	15	45	-15	5	55*
O=C(NCc1ccco1)c1ccc2nc3sc4c(c3c(=O)n2c1)CCCC4	8	2	6	14	-11	68*
CCc1cccc(OCCCn2ccnc2)c1	0	12	60	-1	-5	35
CCOC(=O)c1c(CN2CCCCC2)oc2ccc(OC)cc12	-3	10	35	6	-10	14
SMILES	Bim-Mcl-1	Mcl1 Bid PPI	14-3-3 Bad PPI	eIF4E 4G PPI	p47phox inh	Mcl1 Noxa PPI
COc1cc([N+](=O)[O-])cc(/C=N/NC(=O)Cn2nccc2C)c1O	nt	-87	-5	0	-11	-57
CCN(Cc1nc2ccccc2c(=O)[nH]1)Cc1nc2ccsc2c(=O)[nH]1	0	-75	-14	-2	-11	-66
COc1ccc(-c2ccc(-c3noc(-c4ccccc4F)n3)c(OC)n2)cc1	2	56*	-4	-39	-27	nt
O=C1N(Cc2cccnc2)C[C@@H]2C[C@@H](c3cccc(OC4CCCC4)c3)N3CCC[C@@]123	-2	-30	-12	-5	-25	8
CC(=O)Nc1sc(N/N=C\c2ccccc2)nc1-c1cccs1	-37	-38	-8	20	-16	55*
COc1cc(N=Nc2cccc(S(N)(=O)=O)c2)c2ccccc2c1N	nt	4	-3	9	-79	67*
O=C(CO/N=C/c1ccccc1OC(F)F)N1CCc2ccccc21	0	-16	84*[fluorescence artefact?]	26	-379	7
COc1ccc(CCNC(=O)c2cc(-c3ccncc3)nc3c(Cl)cccc23)cc1OC	0	-21	-7	-6	-18	11
O=C(O)c1cccc(S(=O)(=O)Nc2cccc(S(=O)(=O)N3CCCCCC3)c2)c1	-6	1	-9	0	-4	15
COC(=O)c1ccccc1NC(=O)CCS(=O)(=O)c1ccc(Br)cc1	0	-108	81*	11	-14	46
COc1cc(/C=N/NC(=O)C2C3CCCCC32C)cc(Br)c1O (stereo not given)	-6	-13	-12	0	-16	51*
O=C(O)CNC(=O)/C(=C/c1ccco1)NC(=O)/C=C/c1ccccc1	5	-34	14	4	-11	15
CCOc1ccccc1NC(=O)C1CCN(S(=O)(=O)c2cccc3cccnc23)CC1	1	-15	1	57*[fluorescence artefact?]	-8	-6
Cc1ccc(NC(=O)c2ccc([N+](=O)[O-])cc2Cl)nc1	-5	-20	16	2	-12	-13
CCOC(=O)c1c(NC(=O)CCNCc2ccco2)sc2c1CCC2	nt	13	23	-2	-17	28
Cn1c(SCC(=O)N=Nc2c(O)[nH]c3ccccc23)nc2ccccc21	-7	83*	4	3	7	42
COCCn1c(-c2ccc(C)cc2)nc2oc3cc(OC)ccc3c(=O)c2c1=O	nt	53*	33	18	4	33
Cc1cccc2sc(NNC(=O)c3cc(=O)c4ccccc4o3)nc12	-5	-56	-13	-3	-3	37
CCOC(=O)c1ccc(NS(=O)(=O)N2CCCCCC2)cc1	0	78*	-2	1	15	14
O=[N+]([O-])c1ccc2nc(SCc3cn4cc(Cl)ccc4n3)[nH]c2c1	-2	31	12	4	-6	51*
CCN(CC)c1ccc(/C=N/NC(=O)c2ccc3nc[nH]c3c2)cc1	nt	-104	3	87*	-2	25
